In PubChem BioAssay AID1159580 (chemical genetic matrix, 2015):
Among all 5,500 compounds or so, about 2,000 (36%) were called active. Inconclusive results (about 18%) are left out. Rule as the data show it: active = normalized growth mostly below about 0.91 (no sharp cut-off); inconclusive = no clear call, values can overlap the other calls; inactive = mostly above about 0.92. Some of the results follow.

Assay: chemical genetic growth profiling, strain panel (AID 1159580);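 also: tested at 20 µM; growth read once vehicle control cultures reached saturation at 30 °C; 1 = growth at the plate median or of vehicle wells; lower values mean less growth of the strain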
Conditions: growth OD

Measured: normalized growth

CCn1cc(C(=O)O)c(=O)c2cnc(N3CCNCC3)nc21
inactive: S. cerevisiae deletion strains, locus YKL009W, strain mrt4, hits give low values 1.03 | S. cerevisiae deletion strains, locus YKL068W, hits give low values 0.994 | S. cerevisiae deletion strains, locus YKL085W, strain MDH1 (second series), hits give low values 0.984 | S. cerevisiae deletion strains, locus YKL085W, strain MDH1, hits give low values 0.984 | S. cerevisiae deletion strains, locus YKL160W, strain elf1, hits give low values 1.03 | S. cerevisiae deletion strains, locus YKL190W, strain CNB1, hits give low values 1 | S. cerevisiae deletion strains, locus YKR001C, strain vps1, hits give low values 1.02 | S. cerevisiae deletion strains, locus YKR026C, strain gcn3, hits give low values 1.01 | S. cerevisiae deletion strains, locus YKR091W, strain srl3, hits give low values 1 | S. cerevisiae deletion strains, locus YLL001W, strain dnm1, hits give low values 1.01 | S. cerevisiae deletion strains, locus YLL026W, hits give low values 1.02 | S. cerevisiae deletion strains, locus YLL041C, strain sdh2, hits give low values 1.01 | S. cerevisiae deletion strains, locus YLR027C, strain aat2, hits give low values 1.01 | S. cerevisiae deletion strains, locus YLR039C, strain RIC1, hits give low values 0.942 | S. cerevisiae deletion strains, locus YLR058C, strain SHM2, hits give low values 0.988 | S. cerevisiae deletion strains, locus YLR102C, strain apc9, hits give low values 0.993 | S. cerevisiae deletion strains, locus YLR113W, strain HOG1, hits give low values 1.02 | S. cerevisiae deletion strains, locus YLR221C, strain rsa3, hits give low values 1 | S. cerevisiae deletion strains, locus YLR258W, strain gsy2, hits give low values 1.04 | S. cerevisiae deletion strains, locus YLR262C, strain YPT6 (second series), hits give low values 0.992 | S. cerevisiae deletion strains, locus YLR262C, strain YPT6, hits give low values 0.975 | S. cerevisiae deletion strains, locus YLR268W, strain sec22, hits give low values 0.991 | S. cerevisiae deletion strains, locus YLR320W, strain mms22, hits give low values 0.968 | S. cerevisiae deletion strains, locus YLR330W, strain CHS5, hits give low values 0.981 | S. cerevisiae deletion strains, locus YLR342W, strain FKS1 (second series), hits give low values 0.96 | S. cerevisiae deletion strains, locus YLR342W, strain FKS1, hits give low values 1.02 | S. cerevisiae deletion strains, locus YLR357W, strain rsc2, hits give low values 1.01 | S. cerevisiae deletion strains, locus YLR370C, strain arc18, hits give low values 1.02 | S. cerevisiae deletion strains, locus YLR371W, strain rom2, hits give low values 0.981 | S. cerevisiae deletion strains, locus YLR384C, strain iki3, hits give low values 0.999 | S. cerevisiae deletion strains, locus YLR418C, strain cdc73, hits give low values 0.951 | S. cerevisiae deletion strains, locus YML016C, strain PPZ1, hits give low values 0.977 | S. cerevisiae deletion strains, locus YML032C, strain rad52, hits give low values 1 | S. cerevisiae deletion strains, locus YML120C, strain ndi1, hits give low values 1.03 | S. cerevisiae deletion strains, locus YML124C, strain tub3, hits give low values 0.985 | S. cerevisiae deletion strains, locus YMR058W, strain fet3, hits give low values 1.01 | S. cerevisiae deletion strains, locus YMR078C, strain ctf18, hits give low values 0.98 | S. cerevisiae deletion strains, locus YMR125W, strain sto1, hits give low values 1.02 | S. cerevisiae deletion strains, locus YMR129W, hits give low values 1.01 | S. cerevisiae deletion strains, locus YMR205C, strain PFK2, hits give low values 1 | S. cerevisiae deletion strains, locus YMR223W, strain ubp8, hits give low values 0.983 | S. cerevisiae deletion strains, locus YMR231W, strain pep5, hits give low values 1.01 | S. cerevisiae deletion strains, locus YMR263W, strain SAP30, hits give low values 1.01 | S. cerevisiae deletion strains, locus YMR307W, strain GAS1, hits give low values 1.01 | S. cerevisiae deletion strains, locus YNL067W, strain RPL9B, hits give low values 1.03 | S. cerevisiae deletion strains, locus YNL071W, strain lat1, hits give low values 1.01 | S. cerevisiae deletion strains, locus YNL128W, strain TEP1, hits give low values 0.977 | S. cerevisiae deletion strains, locus YNL153C, strain GIM3, hits give low values 1.06 | S. cerevisiae deletion strains, locus YNL183C, strain NPR1, hits give low values 0.997 | S. cerevisiae deletion strains, locus YNL209W, strain ssb2, hits give low values 1 | S. cerevisiae deletion strains, locus YNL233W, strain BNI4, hits give low values 1.02 | S. cerevisiae deletion strains, locus YNL248C, strain rpa49, hits give low values 1.04 | S. cerevisiae deletion strains, locus YNL250W, strain rad50, hits give low values 0.964 | S. cerevisiae deletion strains, locus YNL271C, strain bni1, hits give low values 0.979 | S. cerevisiae deletion strains, locus YNL298W, strain CLA4, hits give low values 0.978 | S. cerevisiae deletion strains, locus YNL307C, strain MCK1, hits give low values 0.991 | S. cerevisiae deletion strains, locus YNL322C, strain KRE1 (second series), hits give low values 1.04 | S. cerevisiae deletion strains, locus YNL322C, strain KRE1, hits give low values 0.997 | S. cerevisiae deletion strains, locus YNR049C, strain mso1, hits give low values 1.01 | S. cerevisiae deletion strains, locus YNR052C, strain pop2, hits give low values 0.979 | S. cerevisiae deletion strains, locus YOL006C, strain TOP1, hits give low values 1.07 | S. cerevisiae deletion strains, locus YOL012C, strain htz1 0.676 | S. cerevisiae deletion strains, locus YOL147C, strain pex11, hits give low values 0.991 | S. cerevisiae deletion strains, locus YOR001W, strain rrp6, hits give low values 1 | S. cerevisiae deletion strains, locus YOR061W, strain CKA2, hits give low values 0.988 | S. cerevisiae deletion strains, locus YOR069W, strain VPS5, hits give low values 0.984 | S. cerevisiae deletion strains, locus YOR070C, strain gyp1, hits give low values 1.02 | S. cerevisiae deletion strains, locus YOR080W, strain dia2, hits give low values 1.02 | S. cerevisiae deletion strains, locus YOR083W, strain WHI5, hits give low values 0.993 | S. cerevisiae deletion strains, locus YOR106W, strain vam3, hits give low values 1.04 | S. cerevisiae deletion strains, locus YOR136W, strain idh2, hits give low values 0.995 | S. cerevisiae deletion strains, locus YOR144C, strain elg1, hits give low values 0.988 | S. cerevisiae deletion strains, locus YOR184W, strain ser1, hits give low values 1 | S. cerevisiae deletion strains, locus YOR231W, strain MKK1, hits give low values 1.03 | S. cerevisiae deletion strains, locus YOR265W, strain rbl2, hits give low values 1.02 | S. cerevisiae deletion strains, locus YOR270C, strain vph1, hits give low values 1.16 | S. cerevisiae deletion strains, locus YOR290C, strain snf2, hits give low values 1.04 | S. cerevisiae deletion strains, locus YOR316C, strain cot1, hits give low values 0.99 | S. cerevisiae deletion strains, locus YPL051W, strain arl3, hits give low values 1.02 | S. cerevisiae deletion strains, locus YPL078C, strain atp4, hits give low values 1.04 | S. cerevisiae deletion strains, locus YPL106C, strain sse1, hits give low values 1.01 | S. cerevisiae deletion strains, locus YPL240C, strain hsp82, hits give low values 1 | S. cerevisiae deletion strains, locus YPL256C, strain CLN2, hits give low values 1.08 | S. cerevisiae deletion strains, locus YPR119W, strain clb2, hits give low values 0.993 | S. cerevisiae deletion strains, locus YPR141C, strain kar3, hits give low values 0.981 | S. cerevisiae deletion strains, locus YPR163C, strain tif3, hits give low values 0.984 | S. cerevisiae deletion strains, locus YPR167C, strain met16, hits give low values 0.979 | S. cerevisiae deletion strains, strain wtn01, hits give low values 0.982 | S. cerevisiae strains, strain wild type, hits give low values 0.998
